aSyn UTR act: Activators via SNCA 5'UTR binding, MLPCN; alpha-synuclein 5'UTR reporter, activators screen; activity score, % (tested at 7.5 µM), hits read low; hit rate 7.1% among 300,000; in the data active means activity score below about -60%
The depositor's hits bear a star. The list is a sample of the results.

SMILES | aSyn UTR act
COc1ccc(C(=O)Nc2ccccc2C(=O)Nc2cc(C)ccn2)cc1 | -107*
CC(=O)NC1=NC(=O)/C(=C/c2cc(C)n(-c3ccc(NC(C)=O)cc3)c2C)S1 | -80*
Cc1ccccc1OCC(=O)Nc1cccc(N(C)S(C)(=O)=O)c1 | -62*
Cc1ccc(SCCC(=O)N2CCC(C)CC2)cc1 | -92*
Cc1cc(C(=O)Nc2ccc3c(c2)OCCO3)co1 | -113*
C/C(=N\Nc1nc(-c2ccccc2O)nc2ccccc12)c1ccccc1 | -91*
O=C(Nc1ccc(Cl)cc1)Nc1ccc(-c2cnco2)cc1 | -85*
CC1CCN(C(=O)C2CC(c3ccc(F)cc3)=NO2)CC1 (centres undefined) | -88*
COC(=O)c1ccc(N)nc1 | -79*
c1cnc2nc(-c3ccc4c(c3)OCO4)cn2c1 | -93*
Nc1ccc2oc(-c3cccs3)nc2c1 | -89*
c1ccc(Nc2scc(-c3ccccc3)[n+]2Cc2ccco2)cc1 | -222*
CC(=O)N(C)c1ccc(NC(=O)/C=C/c2ccccc2Cl)cc1 | -85*
O=C(Nc1ccccc1Cl)C1Cc2ccccc2O/C1=N\O (centres undefined) | -88*
Cc1ccc(NC(=S)NC(=O)c2ccc(Br)o2)c(C)c1 | -181*
CCn1nccc1C(=O)Nc1ccc(Cl)cn1 | -96*
CNS(=O)(=O)c1cccc(C(=O)Nc2cccc(Cl)c2)c1 | -111*
COc1cc(/C=C/c2ccc3cccc(O)c3n2)cc(Br)c1OC | -81*
C/C(=N\Nc1nc(C)c(C)s1)c1ccc([N+](=O)[O-])cc1 | -130*
N#CC1(c2ccc(NC(=O)c3ccccc3)cc2)CCCC1 | -89*
Cc1cc(/C=N/n2cnnc2)c(C)n1-c1ccc(OCc2ccc(F)cc2)cc1 | -73*
CCS(=O)(=O)c1ccc2oc(Nc3ccccc3C)nc2c1 | -122*
Cc1cc(NCCCn2ccnc2)n2nc(C)c(-c3ccc(Cl)cc3)c2n1 | 54
Cc1cccnc1NC(=S)NC(=O)c1cccs1 | -398*
CC#CC(=O)N1CCCC(Cc2cccc(OC)c2)(C(=O)OCC)C1 (centres undefined) | -106*
SMILES | aSyn UTR act
CCCC(=O)Nc1nc(-c2ccc(OC)cc2)cs1 | -123*
O=C(Nc1ccc(Cl)cn1)Nc1ccc(Cl)cn1 | -77*
Cn1c(=O)c(C(=O)NC2CCCCCCC2)c(O)c2ccccc21 | -166*
Cc1cc(C(=O)CSc2nnnn2C)c(C)n1Cc1ccco1 | -109*
CCOc1ccc(-n2c(SCC(=O)Nc3nccs3)nc3c(c2=O)SCC3)cc1 | 57
COCCNc1oc(/C=C/c2ccccc2)nc1C#N | -146*
CCOC(=O)c1csc(NC(=O)c2cc(=O)c3ccccc3o2)n1 | -69*
O=C(Nc1ccn(-c2ccccc2)n1)c1ccc(Cl)cc1 | -136*
Cc1oc2cc3oc(=O)cc(C)c3cc2c1C | -88*
O=C(c1cccc([N+](=O)[O-])c1)n1nc(-c2ccccc2)nc1NCc1ccccc1 | -68*
Cc1cc(/C=C2/SC(=O)N(CC(=O)N3CCOCC3)C2=O)c(C)n1-c1ccccc1F | -143*
COc1ccc(-c2csc(Nc3ccc(C)cn3)n2)cc1 | -180*
Cc1ccc(N2C(=O)c3ccc(N)cc3C2=O)cc1 | -182*
O=C(COc1ccc(Br)cc1Cl)c1ccc[nH]1 | -69*
COc1ccc2c(c1)CC/C(=C\C=C\c1ccccc1)C2=O | -64*
O=c1[nH]c2ccccc2nc1/C=C/c1ccccc1 | -165*
Cn1cnc2c(N/N=C/c3cccs3)ncnc21 | -67*
COCCn1c(/C=C/c2ccccc2)nc2ccccc21 | -156*
N#CC(c1ccc(Cl)cc1)c1ccc2c(C(F)(F)F)cc(C(F)(F)F)nc2n1 (centres undefined) | 112
N#Cc1ccccc1NC(=O)CSc1nccn1CCc1ccccc1 | -149*
CCCn1nc2cc(C(=O)NCCc3cccs3)ccc2c1OCC | -76*
c1ccc(CN2CCN(c3nc4ccccc4s3)CC2)cc1 | -150*
Cc1ccc(-c2nc(C#N)c(NCCc3ccccn3)o2)cc1 | -151*
c1ccc(-c2nc3c([nH]2)CCc2nonc2-3)cc1 | -66*
O=C(Nc1ccc(F)cc1F)c1csc(-c2ccccc2)n1 | -95*
SMILES | aSyn UTR act
O=C1C=C(c2ccc3[nH]ccc3c2)CCC1 | -151*
COc1cc(/C=N/n2cnnc2)ccc1OCCSc1ccc(C)cc1 | -78*
COc1cccc(Nc2nc(-c3ccc(O)cc3)cs2)c1 | -191*
Cc1ccc(C(=O)N/N=C/c2c(O)ccc3ccccc23)cn1 | 62
O=C(Nc1cccc(F)c1)c1ccc2c(c1)OCO2 | -149*
O=C(O)/C=C/c1ccc2ccccc2n1 | -64*
O=C(NC(=S)Nc1ccccn1)c1ccco1 | -173*
Cc1nc(-c2ccccc2)sc1C1(C)CC(c2ccccc2F)=NO1 (centres undefined) | -76*
Cc1ccc(OCC(=O)Nc2ccccc2F)cc1C | -178*
Nc1c(N=Nc2ccccc2F)c(=O)[nH]n1-c1ccccc1 | -125*
Nc1cc(Nc2ccc(Br)cc2)nc(N)n1 | -149*
CCN(CC)S(=O)(=O)c1cccc(C(=O)Nc2ccc3c(c2)OCO3)c1 | -125*
COc1ccc2cc3c(N)c(C(=O)N4CCCC4)sc3nc2c1 | -189*
Oc1ccc(C2C(c3ccccc3)=NN=C(c3ccccc3F)N2O)c(O)c1 (centres undefined) | -91*
C/C=C/c1ccc(OCCn2nnc3ccccc32)c(OC)c1 | -115*
c1ccc(COc2ccc(OCCCn3cncn3)cc2)cc1 | -102*
COc1cc(CNc2ccc3c(c2)CCC3)cc(OC)c1O | -226*
N/C(=N\OC(=O)Cc1cccs1)c1ccccc1 | -214*
O=C(N/N=C/c1cn(-c2cccs2)nc1-c1ccccc1)c1ccc(O)cc1 | -65*
O=C(C(Cl)c1ccccc1)N1CCOCC1 (centres undefined) | -65*
O=C(O)[C@@H]1CCCC[C@@H]1C(=O)N1CCc2ccccc2C1CN1C(=O)c2ccccc2C1=O (some centres undefined) | 68
CC(=O)c1cnc2c(-c3ccccc3)cnn2c1C | -68*
CC(=O)c1cccc(NC(=S)NC(=O)c2ccc(C)cc2)c1 | -83*
O=C(Nc1ccc2c(c1)OCO2)N1CCN(c2ncc(C(F)(F)F)cc2Cl)CC1 | -104*
O=C(CSc1n[nH]c(-c2ccccc2)n1)Nc1ccc(N2CCOCC2)cc1 | -68*
SMILES | aSyn UTR act
CCCc1ccc(C(=O)/C=C/N(C)C)cc1 | -126*
Cc1ccc2c(CN3CCC(C)CC3)cc(=O)oc2c1C | -126*
O=C1CCCC/C1=C/Nc1ccc2c(c1)OCO2 | -139*
COc1ccc(/C=N/NC(=O)c2ccncc2)cc1COc1ccc(NC(C)=O)cc1 | 80
Cc1ccc(C(=O)Nc2cccc(C(F)(F)F)c2)cc1NC(=O)c1nccnc1N | 78
COc1cc(/C=C/[N+](=O)[O-])ccc1OCc1cccc(C(=O)O)c1 | 97
C/C(=N\NC(=O)c1cc(-c2cccnc2)nc2ccccc12)c1ccc(O)cc1O | 105
COc1ccc(/C=C/C(=O)NC(=S)NNC(=O)c2cnccn2)cc1 | 75
O=C(Nc1ccccc1Cl)c1cccc(COc2cc(Cl)ccc2Cl)c1 | -120*
CCOc1ccc(OCc2ccc(C(=O)N(CC)CC)cc2)cc1 | -155*
O=C(Cn1ccsc1=NC(=O)C(F)(F)F)c1ccccc1 | -123*
O=C(NCc1ccco1)c1cc(-c2ccc(Cl)cc2)on1 | -130*

Source: PubChem (Broad Institute)
